Several values for one entry are separate records, joined by “and”; a condition that tells them apart may be missing. Equal values may be shown once. Inconclusive results are not listed. Activity calls are given as the source filed them.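 The calls were made as follows, unless noted: active = compounds whose dose series gives a full or clear partial fitted curve of increased nuclear translocation; inconclusive = weak partial curve or effect only at the top dose; inactive = no dose-dependent translocation response.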
Tests used:
[1] = biological target: Glucocorticoid receptor (Homo sapiens) (UniProt P04150); assay: GR-GFP Redistribution (AID 450); settings: U2OS GR-GFP nuclear translocation, laser cytometry, 2 h; also: potency is read from the fitted curve at half-maximal effect
[2] = biological target: Glucocorticoid receptor (Homo sapiens) (UniProt P04150); assay: GR-EFC Redistribution (AID 451; calls by dose curve; also: potency is read from the fitted curve at half-maximal effect); settings: CHO-K1 GR-EFC translocation, beta-gal luminescence, 2 h
Outline: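 Translocation of GR-ED fusion to nuclear EA restores b-gal, read by luminescence after 1 h room-temperature detection. Engineered CHO-K1 biosensor cells, 1,000/well, exposed 2 h at 37 C to titrations up to 46 uM final.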

[3] = biological target: Mitogen-activated protein kinase 10 (Mus musculus) (UniProt Q61831); assay: JNK3 AlphaScreen Assay (AID 530; active = well fitted curve in either direction with a large enough effect, not every such curve was filed as active;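 also: kinase came from lysate of stimulated human HepG2 cells; signal reports phosphorylation of biotinylated GST-cJun 1-79 at Ser73 with 10 µM ATP; % is scaled to controls: 0 for no effect and ±100 for the full control effect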); settings: JNK3 lysate, c-Jun phosphorylation; series mostly up to 57.1 µM
Outline: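 Compound titrations were preincubated 15 minutes at room temperature with substrate, antibody and pre-activated JNK3-containing HepG2 lysate. Reactions were started with 10 uM ATP and stopped with EDTA-containing bead buffer for AlphaScreen detection.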

[4] = biological target: 3',5'-cyclic-AMP phosphodiesterase 4B (Homo sapiens) (UniProt Q07343); assay: qHTS Assay for Inhibitors of PDE-IV (AID 607; active = well fitted activation curve with a large enough effect in the main read-out, with a control signal flat, not every such curve was filed as active; also: % of control where 0% means no effect); settings: HEK293 ACTOne CNG channel cells, membrane potential fluorescence; series mostly up to 22.9 µM
Outline: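 The readout is membrane depolarisation from a cAMP-sensing CNG channel, detected with a potential dye at ex 535/em 590. Cells were HEK293-derived (endogenous PDE-IV) at 1000 cells/well, titrated up to 22.9 uM final.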

[5] = Cell Viability - N2a (AID 540; active = well fitted curve in the direction sought with a large enough effect; an effect the other way counts as inactive or inconclusive;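 also: potency is read from the fitted curve at half-maximal effect; cells exposed to compound for 40 h at 37 °C; nearly all actives have a fitted effect of over 45% in size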); settings: N2a mouse neuroblastoma cell viability; activity change, negative = cytotoxicity: at 92.2 µM (top of the series)
Outline: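 Luminescent ATP signal (CellTiter-Glo, 20 min at room temperature) served as the viability read-out after N2a cells were treated with compounds for 40 hours at 37 °C. Concentration-response data were fitted to the Hill equation for AC50.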

[6] = Cell Viability - HUV-EC-C (AID 542; active = well fitted curve in the direction sought with a large enough effect; an effect the other way counts as inactive or inconclusive; also: potency is read from the fitted curve at half-maximal effect; nearly all actives have a fitted effect of over 35% in size); settings: HUV-EC-C endothelial cell viability, qHTS; series mostly up to 92.2 µM
Outline: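 qHTS cytotoxicity: HUV-EC-C, 1000 cells/well, 5 hr settle, compound 40 hr 37 °C, CellTiter-Glo, luminescence. AC50 via Hill equation.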

[7] = Cell Viability - H-4-II-E (AID 543; active = well fitted curve in the direction sought with a large enough effect; an effect the other way counts as inactive or inconclusive; also: potency is read from the fitted curve at half-maximal effect; nearly all actives have a fitted effect of over 35% in size); settings: H-4-II-E rat hepatoma viability; series mostly up to 92.2 µM
Outline: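 Luminescent ATP signal (CellTiter-Glo) served as the viability read-out, with cytotoxicity seen as a concentration-dependent ATP drop. Cells were treated for 40 hours in complete medium. AC50 values derive from Hill-equation modelling.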

[8] = Cell Viability - SH-SY5Y (AID 544; active = well fitted curve in the direction sought with a large enough effect; an effect the other way counts as inactive or inconclusive; also: potency is read from the fitted curve at half-maximal effect; nearly all actives have a fitted effect of over 55% in size); settings: SH-SY5Y neuroblastoma cell viability; viability change, negative = cytotoxic: at 92.2 µM (top of the series)
Outline: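 Luminescent ATP read-out (CellTiter-Glo) measures loss of viable SH-SY5Y neuroblastoma cells after 40 hr compound exposure at 37 °C. AC50 values derive from standard Hill modelling of qHTS concentration-response data.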

[9] = Cell Viability - Renal Proximal Tubule (AID 545; active = well fitted curve in the direction sought with a large enough effect; an effect the other way counts as inactive or inconclusive; also: potency is read from the fitted curve at half-maximal effect; nearly all actives have a fitted effect of over 40% in size); settings: renal proximal tubule cells viability, primary cells of rat origin; activity change, negative = cytotoxicity: at 91.7 µM (top of the series)
Outline: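 Rat kidney proximal tubule cells, freshly isolated; 1000 cells/well, 5 hr settle, compound 40 hr 37 °C. CellTiter-Glo 20 min RT, luminescence read. AC50 by standard Hill fit.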

[10] = Cell Viability - Mesenchymal (AID 546; active = well fitted curve in the direction sought with a large enough effect; an effect the other way counts as inactive or inconclusive;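 also: potency is read from the fitted curve at half-maximal effect; cells exposed to compound for 40 hours before reading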); settings: mesenchymal cells viability, qHTS; activity change, negative = cytotoxicity: at 91.7 µM (top of the series)
Outline: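 AC50 values reflect the drop in intracellular ATP in a human kidney mesenchymal line derived from normal glomeruli. Treatment lasts 40 hr at 37 °C in complete medium, and the signal comes from CellTiter-Glo luminescence.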

[11] = Cellular Toxicity (caspase-3) HepG2 (AID 654; active = well fitted curve in the direction sought with a large enough effect; an effect the other way counts as inactive or inconclusive; also: potency is read from the fitted curve at half-maximal effect); settings: HepG2 caspase-3 activation, luminescence; series mostly up to 92.2 µM
Outline: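 Cells plated 5 hr at 37 °C, compound added, incubated 16 hr at 37 °C. Caspase-Glo 3/7 reagent followed, 20 min at room temperature, then luminescence read. Activation scored as signal increase; AC50 from Hill fit.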

[12] = Cellular Toxicity (caspase-3) HUV-EC-C (AID 656; active = well fitted curve in the direction sought with a large enough effect; an effect the other way counts as inactive or inconclusive); settings: HUV-EC-C cells, caspase-3 activation (apoptosis), vehicle = 0, 100 µM tamoxifen = 100%; series mostly up to 92.2 µM
Outline: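 Luminescent caspase-3/7 activation (aminoluciferin substrate cleavage) in HUV-EC-C cells after 16 hr compound exposure, 37°C. Signal normalized to DMSO basal and 100 uM tamoxifen as 100%; AC50 from concentration-response fitted with the Hill equation.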

[13] = Cellular Toxicity (caspase-3) Mesangial (AID 660; active = well fitted curve in the direction sought with a large enough effect; an effect the other way counts as inactive or inconclusive;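 also: combined caspase 3 and 7 activity read by Caspase-Glo luminescence; potency is read from the fitted curve at half-maximal effect; cells exposed to compound for 16 h before the caspase read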); settings: mesangial cells; Potency: caspase-3 activation; series mostly up to 91.7 µM
Outline: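 Mesangial cells, 1000/well, 5 h settle at 37 °C; compound 16 h, 37 °C; Caspase-Glo 3/7 reagent 20 min RT; luminescence. Norm.: DMSO = 0%, tamoxifen 100 uM = 100%. AC50, Hill fit.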

[14] = Cellular Toxicity (caspase-3) SK-N-SH (AID 661; active = well fitted curve in the direction sought with a large enough effect; an effect the other way counts as inactive or inconclusive; also: potency is read from the fitted curve at half-maximal effect); settings: SK-N-SH caspase-3 activation, qHTS; series mostly up to 91.7 µM
Outline: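 Human neuroblastoma SK-N-SH, 1500 cells/well, 5 hr pre-incubation, then compound 16 hr, 37 °C. Caspase-Glo 3/7 reagent, 1 hr RT, luminescence. Norm. to DMSO/10 uM staurosporine; Hill-fit AC50.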

[15] = Cellular Toxicity (caspase-3) H-4-II-E (AID 663; active = well fitted curve in the direction sought with a large enough effect; an effect the other way counts as inactive or inconclusive;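 also: cells exposed to compound for 16 hr before readout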); settings: H-4-II-E rat hepatoma, scaled: DMSO 0%, 100 µM tamoxifen 100%; at 92.2 µM (top of the series)
Outline: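 Apoptosis induction is scored as increased luminescence from caspase 3/7 substrate cleavage in rat hepatoma H-4-II-E cells exposed to compound for 16 hr. Activity is scaled between DMSO and 100 uM tamoxifen.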

[16] = Cellular Toxicity (caspase-3) Hek293 (AID 664; active = well fitted curve in the direction sought with a large enough effect; an effect the other way counts as inactive or inconclusive;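 also: cells exposed to compound for 16 h at 37 °C before readout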); settings: HEK293 caspase-3 activation, DMSO = 0%, 100 µM tamoxifen = 100%; at 92.2 µM (top of the series)
Outline: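 Cells plated, 5 hr at 37 °C; compounds added; 16 hr at 37 °C; Caspase-Glo 3/7 reagent, 20 min RT; luminescence read. Activation expressed relative to DMSO and 100 uM tamoxifen, AC50 by Hill model.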

Sequence of 3',5'-cyclic-AMP phosphodiesterase 4B (Homo sapiens) (Q07343 whole entry, looked up): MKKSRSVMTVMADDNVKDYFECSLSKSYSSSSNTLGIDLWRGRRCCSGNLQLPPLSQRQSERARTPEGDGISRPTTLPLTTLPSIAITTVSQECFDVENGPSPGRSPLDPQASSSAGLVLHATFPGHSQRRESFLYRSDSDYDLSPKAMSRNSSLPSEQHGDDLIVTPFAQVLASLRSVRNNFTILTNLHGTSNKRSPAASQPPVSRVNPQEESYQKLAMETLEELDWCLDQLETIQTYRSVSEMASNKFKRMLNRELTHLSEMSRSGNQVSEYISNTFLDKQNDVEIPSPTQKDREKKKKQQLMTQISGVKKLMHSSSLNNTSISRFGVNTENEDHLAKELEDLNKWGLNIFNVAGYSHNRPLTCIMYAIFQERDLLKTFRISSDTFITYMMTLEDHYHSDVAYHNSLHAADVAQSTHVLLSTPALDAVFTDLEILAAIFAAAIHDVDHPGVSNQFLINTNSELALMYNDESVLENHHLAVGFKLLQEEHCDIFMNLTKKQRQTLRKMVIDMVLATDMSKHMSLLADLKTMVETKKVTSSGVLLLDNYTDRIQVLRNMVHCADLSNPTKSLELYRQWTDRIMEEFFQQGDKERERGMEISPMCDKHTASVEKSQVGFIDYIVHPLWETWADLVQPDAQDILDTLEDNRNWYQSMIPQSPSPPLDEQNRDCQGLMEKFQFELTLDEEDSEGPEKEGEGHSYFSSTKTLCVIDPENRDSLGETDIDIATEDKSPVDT
Sequence of Glucocorticoid receptor (Homo sapiens) (P04150 whole entry, looked up, the tested form may be a part): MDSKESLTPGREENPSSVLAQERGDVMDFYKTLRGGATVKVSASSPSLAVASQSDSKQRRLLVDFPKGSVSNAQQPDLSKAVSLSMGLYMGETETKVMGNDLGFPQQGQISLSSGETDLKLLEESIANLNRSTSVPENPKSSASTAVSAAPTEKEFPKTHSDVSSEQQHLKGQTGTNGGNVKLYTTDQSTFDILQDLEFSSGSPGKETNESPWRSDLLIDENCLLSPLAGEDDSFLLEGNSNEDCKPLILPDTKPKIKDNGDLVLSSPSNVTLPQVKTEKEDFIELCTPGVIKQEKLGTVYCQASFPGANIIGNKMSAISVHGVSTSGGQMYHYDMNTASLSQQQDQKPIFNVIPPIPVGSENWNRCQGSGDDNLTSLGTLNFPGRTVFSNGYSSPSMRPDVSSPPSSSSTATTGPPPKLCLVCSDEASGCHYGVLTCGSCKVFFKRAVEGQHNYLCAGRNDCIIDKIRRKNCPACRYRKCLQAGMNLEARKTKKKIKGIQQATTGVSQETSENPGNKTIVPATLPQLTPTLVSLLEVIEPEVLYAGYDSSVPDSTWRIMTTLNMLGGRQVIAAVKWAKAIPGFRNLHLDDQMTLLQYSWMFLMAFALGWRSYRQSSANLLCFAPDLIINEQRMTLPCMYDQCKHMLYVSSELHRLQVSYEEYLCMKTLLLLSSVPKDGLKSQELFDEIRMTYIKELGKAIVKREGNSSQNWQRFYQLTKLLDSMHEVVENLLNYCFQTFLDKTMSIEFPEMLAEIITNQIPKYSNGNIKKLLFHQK

N[C@@H](CC(=O)O)C(=O)O
inactive: Potency [1] > 46 µM

O=Nc1ccc2oc(=O)ccc2c1
inactive: Potency [1] > 46 µM | Potency [2] > 46 µM | Potency [3] | outcome [4]

O=C(Nc1ccccc1)c1cc([N+](=O)[O-])ccc1Cl
inactive: Potency [1] > 46 µM | Potency [2] > 46 µM | Potency [3] | outcome [4]

NCCNC(=O)c1ncsc1-c1cccc(F)c1
inactive: Potency [1] > 46 µM | Potency [2] > 46 µM | Potency [3] | outcome [4]

OC[C@H]1O[C@@H](n2cnc3c(Nc4ccccc4)ncnc32)[C@H](O)[C@@H]1O
inactive: Potency [1] > 20.6 µM

C[C@@H](CN1CCC(Cc2ccccc2)CC1)[C@@H](O)c1ccc(O)cc1
inactive: Potency [1] > 46 µM | Potency [2] > 46 µM | Potency [3]

CN=c1nc(-c2ccccc2)n(-c2ccccc2)s1
inactive: Potency [1] > 46 µM | Potency [2] > 46 µM | Potency [3] | outcome [4]

Clc1ccccc1-c1nc(-c2ccncc2)no1
inactive: Potency [1] > 46 µM | Potency [2] > 9.22 µM | activity change, negative = inhibition [3] 3.99% [at 11.4 µM] | outcome [4]

Nc1ccc(C(=O)O)c(O)c1
inactive: Potency [1] > 20.6 µM

Nc1nc(Cl)nc2c1ncn2[C@@H]1O[C@H](CO)[C@@H](O)[C@H]1O
inactive: Potency [1] > 20.6 µM

CCOc1ccc2nc(S(N)(=O)=O)sc2c1
inactive: Potency [1] > 20.6 µM

CN(C)c1ccc(C(=C2C=CC(=[N+](C)C)C=C2)c2ccccc2)cc1
inactive: Potency [1] > 46 µM | Potency [2] > 9.22 µM | activity change, negative = inhibition [3] -22.8% [at 11.4 µM] | outcome [4] | outcome [12]
active: Potency [5] 0.0316 µM | Potency [6] 6.31 µM | Potency [7] 0.0794 µM | Potency [8] 0.1 µM | Potency [9] 0.2 µM | Potency [10] 0.316 µM | Potency [11] 0.631 µM | Potency [13] 1.26 µM | Potency [14] 1 µM | caspase-3 activation [15] -4.63% | caspase-3 activation [16] -9.3%

CCCCCCCC/C=C\CCCCCCCC(=O)NCCO
inactive: Potency [1] > 46 µM | Potency [2] > 46 µM | Potency [3] | outcome [4]

N=c1ccn2c(n1)O[C@H]1[C@H](O)[C@@H](CO)O[C@H]12
inactive: Potency [1] > 46 µM | Potency [2] > 46 µM | Potency [3] | outcome [4]

Cc1nc2sccn2c(=O)c1CCN1CCC(=C(c2ccccc2)c2ccc(F)cc2)CC1
inactive: Potency [1] > 46 µM and > 20.6 µM | Potency [2] > 46 µM | Potency [3] | outcome [4]

CC1(C)CCC=[N+]1[O-]
inactive: Potency [1] > 46 µM | Potency [2] > 46 µM | Potency [3] | outcome [4]

NCCCCC(=O)O
inactive: Potency [1] > 46 µM | Potency [2] > 46 µM | Potency [3] | outcome [4]

COc1cc(OC)c(/C=C2/C(=O)Nc3ccccc32)c(OC)c1
inactive: Potency [1] > 46 µM | Potency [2] > 46 µM | Potency [3] | outcome [4]

OC[C@H]1O[C@@H](n2cnc3c(NC4CCCC4)ncnc32)[C@H](O)[C@@H]1O
inactive: Potency [1] > 20.6 µM

NC(N)=NC(=O)c1nc(Cl)c(N2CCCCCC2)nc1N
inactive: Potency [1] > 46 µM | Potency [2] > 46 µM | Potency [3] | outcome [4]

Nc1cc(-c2ccncc2)c[nH]c1=O
inactive: Potency [1] > 20.6 µM | Potency [2] > 20.6 µM | Potency [3] | outcome [4]

Reference: PubChem BioAssay (NCATS)
